In the library only some 31% were active in any assay of this set; here they are far more common.
CYP2C9 inh: inhibitors of human CYP2C9; P11712; CYP2C9 Supersomes, luciferin-H conversion, luminescence; inhibition, % at 5 µM; 96,000 tested, 20% active; AID 777;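 active means blocking of liver enzyme CYP2C9 beyond about 50% at 5 µM, limit read from the data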
Target sequence (P11712 whole entry, looked up): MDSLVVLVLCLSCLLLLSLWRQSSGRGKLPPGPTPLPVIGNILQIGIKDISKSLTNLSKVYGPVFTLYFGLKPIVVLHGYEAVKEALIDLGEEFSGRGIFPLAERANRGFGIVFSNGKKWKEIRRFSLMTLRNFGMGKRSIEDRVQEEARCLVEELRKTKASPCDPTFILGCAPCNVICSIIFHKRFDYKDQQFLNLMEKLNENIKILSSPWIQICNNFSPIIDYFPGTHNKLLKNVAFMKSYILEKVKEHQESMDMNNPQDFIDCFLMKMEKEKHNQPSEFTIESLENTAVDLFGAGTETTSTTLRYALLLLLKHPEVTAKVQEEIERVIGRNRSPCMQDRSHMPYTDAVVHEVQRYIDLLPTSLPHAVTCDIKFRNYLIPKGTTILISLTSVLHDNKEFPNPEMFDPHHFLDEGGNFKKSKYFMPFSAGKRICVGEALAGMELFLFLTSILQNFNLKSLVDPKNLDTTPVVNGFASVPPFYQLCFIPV
CYP2C19 activ: activators of human cytochrome P450 2C19; P33261; 96,000 tested, under 10 active; recombinant CYP2C19, luciferin-H EGE luminescence; hits give high values; 0 = fully inhibited enzyme, 1 = untreated enzyme; activation factor at 5 µM;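 active means activation factor of at least 2 at 5 µM in the primary screen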;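 further: 0 = wells with 2.5 mM tranylcypromine and 1 = vehicle-only wells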
CYP2C19 inhib: blocks human cytochrome P450 2C19. P33261. CYP2C19 Supersomes, luciferin-H EGE luminescence, 30 min. inhibition, % at 5 µM. 96,000 tested, 21% active. AID 778;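 active means CYP2C19 inhibition above a set limit at 5 µM in the primary screen, cut at about 50% in these data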;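 further: plate controls were negative control wells for no effect and 2.5 mM tranylcypromine positive control for full effect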
CYP2C9 activ: CYP2C9 (human) activation; activation factor at 5 µM; recombinant CYP2C9, luciferin-H conversion, luminescence; hits give high values; factor 1 = untreated enzyme, 0 = blocked; 96,000 tested, 1.4% active; P11712; AID 1024;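 active means activation factor of 2 or more for CYP2C9 at a 5 µM dose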;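 further: 0 = sulfaphenazole-blocked wells and 1 = vehicle-only wells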
* hit, by the source's call.

SMILES	CYP2C9 inh	CYP2C19 activ	CYP2C19 inhib	CYP2C9 activ
CCOC(=O)Cc1csc(NC(=O)CCN2C(=O)c3ccccc3C2=O)n1	76*	0.3	69*	0.2
FC(F)(F)c1nc2ccccc2nc1N/N=C/c1c(Cl)cccc1Cl	22	0.6	44	0.8
Cc1ccc(OCc2nc(-c3ccc(Cl)cc3)n[nH]2)cc1	94*	0	95*	0.1
CCOc1ccc(N2C(=O)c3ccc(C(=O)OCc4c(C)noc4C)cc3C2=O)cc1	12	1.2	-16	0.9
CCOc1ccc(NC(=O)c2ccccc2NC(=O)CN(C)CC(=O)Nc2ccc(C)cc2)cc1	97*	0.1	94*	0
O=C(OCC(=O)N1CCN(C(=O)c2ccco2)CC1)c1cn(-c2ccccc2)nc1-c1ccccc1	68*	0.6	43	0.3
S=C(NCCC(c1ccccc1)c1ccccc1)Nc1ccccc1Cl	66*	0.4	55*	0.3
c1ccc2c(c1)NC1(CCCCCC1)n1c-2nc2ccccc21	51*	0.8	23	0.5
CC(C)COCC1CC2(CC(C)C(=O)CC2=O)C(=O)O1 (stereo not drawn)	21	0.9	8	0.8
CCOc1ccc(-n2c(SCC(=O)Nc3ccccc3C)n[nH]c2=O)cc1	-24	0.8	20	1.2
COC(=O)c1ccc(Oc2c(C(F)(F)F)oc3c(CN4CCN(C)CC4)c(O)ccc3c2=O)cc1	1	0.9	10	1
CCOC(=O)c1sc(NC(=O)CSc2n[nH]c(-c3ccncc3)n2)c(C#N)c1C	51*	1	4	0.5
CNc1c2c(nn1C)CCCC2	-48	1	-2	1.5
Cc1ccc(S(=O)(=O)NCC2CCC(C(=O)NCc3ccco3)CC2)cc1 (stereo not drawn)	46	0.5	54*	0.5
CC(=O)Nc1ccc(NC(=O)CSC2=NCCS2)cc1	81*	0.4	55*	0.2
CCC(CC)C(=O)Nc1nnc(SCC(=O)N2CCN(c3ccccc3OC)CC2)s1	73*	0.5	50*	0.3
N#CC(C#N)C(c1ccsc1)c1c(-c2ccccc2)[nH][nH]c1=O (stereo not drawn)	11	0.9	11	0.9
O=C(Nc1nn[nH]n1)C12CC3CC(CC(C3)C1)C2	-2	1	3	1
Cn1cccc1/C=N/n1cnnc1	0	1	0	1
Cc1ccc(C(=O)C2CCN(CC(=O)Nc3nc(C)cs3)CC2)cc1	90*	0.5	48	0.1
Clc1ccc(-n2nnnc2-c2ccccc2)cc1	61*	0	98*	0.4
Cc1ccc(Oc2ccc(S(=O)(=O)N3CCOCC3)cc2C(N)=O)c(-n2nc3ccccc3n2)c1	45	0.8	23	0.6
COc1cc2nc(SCc3ccc(C(F)(F)F)cc3)n(Cc3cccs3)c(=N)c2cc1OC	6	1.1	-11	0.9
Cc1cccc(NC(=O)C(c2cccc([N+](=O)[O-])c2)N2CCCCC2)c1 (stereo not drawn)	29	0.5	52*	0.7
COc1cccc(NC(=O)CSc2nncn2N)c1	-3	0.9	6	1
SMILES	CYP2C9 inh	CYP2C19 activ	CYP2C19 inhib	CYP2C9 activ
O=C1C(Cc2ccccc2)NC(=S)N1c1ccccc1 (stereo not drawn)	20	0.5	48	0.8
COc1ccc(NC(=S)NCc2ccco2)cc1	7	0.7	32	0.9
Cc1ccc(Oc2nn[nH]n2)cc1	70*	1.1	-5	0.3
CCC(C)(C)NC(=O)Cc1ccc(C)cc1	6	0.6	44	0.9
Clc1ccc2c(c1)c1ccccc1n2CN1CCOCC1	49	0.3	72*	0.5
C/C(=N/OC(=O)c1c(F)cccc1F)c1nccs1	-10	0.9	14	1.1
Cc1ccc(N2C(=O)c3ccc(C(=O)N4CCN(c5ccccc5F)CC4)cc3C2=O)cc1	6	0.9	9	0.9
CCOC(=O)c1[nH]c(C(=O)O)c(CCN(CC)CC)c1C	7	1	-2	0.9
O=C1CC(N2CCN(c3ccc(F)cc3)CC2)C(=O)N1Cc1ccc(N2CCCC2=O)cc1 (stereo not drawn)	20	0.8	22	0.8
O=C(O)CCc1nc(-c2ccccc2Cl)no1	-12	1	-4	1.1
Cc1nn(-c2ccccc2)c2c1C(c1ccncc1)C(C#N)=C(N)O2 (stereo not drawn)	66*	0.4	59*	0.3
CCOc1cccc(C(=O)Nc2cccc(-c3nc4ncccc4o3)c2C)c1	25	0.8	25	0.7
CC1=C(C)CS(=O)N(c2ccc(S(N)(=O)=O)cc2)C1 (stereo not drawn)	-142	0.6	37	2.4*
O=C1c2ccccc2CCC12N=NCC2c1ccc(Br)cc1 (stereo not drawn)	49	0	99*	0.5
CCOC(=O)Cc1csc(NC(=O)CSc2ncnc3c2cnn3-c2ccc(OC)cc2)n1	49	0.9	14	0.5
CCOC(=O)N1CCC2(CC1)C(C#N)=C(N)Oc1c2sc2nc(C)cc(C)c12	47	0.5	46	0.5
COc1ccc(-c2ccc(-c3noc(-c4cccs4)n3)c(OC)n2)cc1	60*	0.9	13	0.4
COc1cc(S(=O)(=O)n2c(C)nc3ccccc32)ccc1F	43	0.1	94*	0.6
CC(=O)Nc1sc2c(c1CN1CCN(c3ccccn3)CC1)CCCC2	31	0.2	82*	0.7
CCOC(=O)N1CCC(n2c(SCC(=O)Nc3ccccc3OC)nc3ccccc3c2=O)CC1	95*	0.1	90*	0
Cc1cc(-c2nnc(-c3cc4ccccc4oc3=O)o2)c(C)n1-c1ccccc1	7	0.9	6	0.9
Cc1cc(C(=O)N2CCC(Cc3ccccc3)CC2)ccc1[N+](=O)[O-]	11	0.2	78*	0.9
Cc1ccc(-c2noc(CCC(=O)Nc3ccccc3C)n2)cc1	37	0.8	20	0.6
CCC(Sc1nc(N)cc(N)n1)C(=O)O (stereo not drawn)	-7	1.1	-9	1.1
COc1ccc(-c2nnc(SCC(=O)c3ccc[nH]3)o2)cc1	-26	1	4	1.3
SMILES	CYP2C9 inh	CYP2C19 activ	CYP2C19 inhib	CYP2C9 activ
O=S(=O)(c1ccc(OCc2nc3ccccc3s2)c(Cl)c1)N1CCOCC1	43	0.7	26	0.6
CCC(=O)Nc1ccc2c(c1)nc(CN1CCN(C(C)=O)CC1)n2C	-9	1	3	1.1
COc1ccc(S(=O)(=O)N2CCN(c3nc4ccccc4nc3-n3nc(C)cc3C)CC2)cc1	59*	0.9	14	0.4
O=C(Nc1ccc(Cl)cc1)C1CCC(=O)N1Cc1ccccc1Cl (stereo not drawn)	91*	0.2	79*	0.1
COc1cccc(C(=O)N(Cc2ccc(N(C)C)cc2)C2CCS(=O)(=O)C2)c1 (stereo not drawn)	-6	0.8	23	1.1
COCCNC(=O)c1c(N)n(/N=C/c2cccs2)c2nc3ccccc3nc12	61*	0.9	9	0.4
Cc1cccc(Cn2cnc3ccccc32)c1	53*	0.2	84*	0.5
Cc1ccc([N+](=O)[O-])cc1NC(=O)CN(C(=O)c1ccc(Cl)cc1)C1CCCCC1	37	0.5	46	0.6
O=C(Nc1ccc(Cl)cc1)N1CCSCC1	13	0.4	60*	0.9

Bioassay records (PubChem BioAssay)
